High-throughput results deposited in PubChem by several laboratories.
CRFR2-BP ag: agonists of human CRF-binding protein/CRF-R2 receptor complex; HEK293 CRF-R2/CRF-BP, calcium dye fluorescence (FLIPR); percent of saturating CRF peptide response; activation, % at 13.2 µM; 350,000 tested, 0.46% active; AID 588473;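 active = activation of at least 50%, plus an integration ratio under a set limit after plate pattern correction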;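 also: plate controls were neutral control wells without compound for no effect and CRF at EC100 for full effect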
CRFBP-R2 block: antagonists of CRF-binding protein/CRF-R2 receptor complex | HEK293 CRF-R2/CRF-BP, CRF-induced calcium fluorescence | inhibition, % at 11.8 µM | 350,000 tested, 0.59% active;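 active = inhibition of the ligand-induced calcium signal above about 50% at the single tested concentration, limit read from the data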
IDE cell activ: activators of human insulin-degrading enzyme in cells; P14735; HEK cells, FAbeta-B cleavage, fluorescence polarization; 0% vehicle, 100% cell-free pure enzyme wells; activation, % at 5.96 µM; 340,000 tested, 0.073% active; AID 493087;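 active = activation above the mean of all tested compounds plus 3 SD, set per screening campaign, cut at about 17% in these data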
Target sequence (P14735 whole entry, looked up): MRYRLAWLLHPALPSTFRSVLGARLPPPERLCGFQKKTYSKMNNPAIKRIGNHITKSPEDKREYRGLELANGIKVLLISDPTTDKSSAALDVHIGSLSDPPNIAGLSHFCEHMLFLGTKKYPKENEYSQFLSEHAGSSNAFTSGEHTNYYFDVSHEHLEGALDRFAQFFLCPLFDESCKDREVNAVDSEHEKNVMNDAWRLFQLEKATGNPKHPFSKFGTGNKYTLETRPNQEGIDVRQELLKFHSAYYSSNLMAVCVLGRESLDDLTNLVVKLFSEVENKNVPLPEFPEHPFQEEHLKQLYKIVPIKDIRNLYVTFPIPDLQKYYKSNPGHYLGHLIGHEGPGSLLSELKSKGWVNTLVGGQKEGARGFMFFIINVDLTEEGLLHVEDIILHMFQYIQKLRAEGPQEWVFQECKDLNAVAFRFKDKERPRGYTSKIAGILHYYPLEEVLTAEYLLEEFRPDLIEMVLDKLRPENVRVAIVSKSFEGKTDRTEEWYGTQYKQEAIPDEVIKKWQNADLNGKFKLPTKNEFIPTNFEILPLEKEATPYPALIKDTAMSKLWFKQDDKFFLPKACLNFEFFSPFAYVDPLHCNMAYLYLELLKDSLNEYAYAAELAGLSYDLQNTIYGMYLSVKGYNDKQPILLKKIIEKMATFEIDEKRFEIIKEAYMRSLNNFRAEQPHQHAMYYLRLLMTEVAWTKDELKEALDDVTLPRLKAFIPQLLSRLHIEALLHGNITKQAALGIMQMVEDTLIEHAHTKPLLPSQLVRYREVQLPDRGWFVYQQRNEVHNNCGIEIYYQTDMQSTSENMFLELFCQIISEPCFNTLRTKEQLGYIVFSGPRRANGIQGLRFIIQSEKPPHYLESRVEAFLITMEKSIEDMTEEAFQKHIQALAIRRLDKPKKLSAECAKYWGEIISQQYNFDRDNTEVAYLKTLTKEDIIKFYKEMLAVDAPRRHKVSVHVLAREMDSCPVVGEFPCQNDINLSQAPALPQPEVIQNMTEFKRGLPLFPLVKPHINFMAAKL
Myeloid diff 2: promotes myeloid progenitor differentiation. ER-HoxA9 myeloid progenitors, lysozyme-GFP differentiation, flow cytometry. calls only at 10 µM. 360,000 tested, 1% active;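 active = normalized GFP-positive differentiation at or above the plate's own cutoff, the solvent-only control mean plus 3 SD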;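 also: cells exposed to compound for four days before flow analysis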
TPT1 inh: C. albicans TPT1 enzyme inhibition; recombinant caTPT1, FP RNA substrate dephosphorylation; inhibition, % at 5 µM; 300,000 tested, 0.81% active; AID 1962;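 active = inhibition above the mean of all tested compounds plus 3 SD, set per screening campaign, cut at about 24% in these data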;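 also: plate controls were DMSO alone for no effect and ferristatin control at 100 nM for full effect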
IDE cell inh: inhibits human insulin-degrading enzyme in HEK cells; AID 434962; P14735; FAbetaB cleavage, fluorescence polarization; 320,000 tested, 0.41% active; inhibition, % at 5.59 µM;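 active = percent inhibition above the average of all tested compounds plus 3 SD, set per screening campaign, cut at about 16% in these data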;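 also: IDE supplied by intact live HEK cells; FP after avidin binding of uncleaved biotin substrate so inhibition keeps polarization high; 0% = DMSO wells and 100% = 60 µM reference IDE inhibitor Ii1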
Myeloid diff: myeloid differentiation induction. 2,300 tested, 2% active. calls only. shares compounds with Myeloid diff 2. AID 651706. ER-HoxA9 myeloid progenitors, GFP/Mac1 double-positive flow;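 active = share of green or green-and-red cells above 9 and 9% in run 1 or 4 and 3% in run 2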
GFP autofluor: flagged as fluorescent in myeloid differentiation counter-screen. shares compounds with Myeloid diff 2. fluorescence response, % (concentration not given with the values). ER-HoxA9 myeloid progenitors, no estrogen, GFP autofluorescence flow cytometry; vehicle wells 0%, positive control 100%. 2,300 tested, 7.4% active. AID 651707;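 active = over 5% cells positive for green fluorescent reporter, or over 2% positive for both it and APC stain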;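 also: range taken on the double positive population between DMSO and positive control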
* marks the source's active call; other numbers are inactive results; i = inactive; x = not tested or not shown; + = active, no number. Shown are actives, neighbours in structure and some others; about 2.6% of the full set was active somewhere.

SMILES	CRFR2-BP ag	CRFBP-R2 block	IDE cell activ	Myeloid diff 2	TPT1 inh	IDE cell inh	Myeloid diff	GFP autofluor
CC1CC(C)CN(C(=O)COC(=O)c2ccc(S(=O)(=O)N(C)c3ccccc3)cc2)C1 (stereo not given)	0.5	-3.6	-2.4	i	x	-2.2	i	0.5
CCOc1ccc(NS(=O)(=O)c2ccc(NS(=O)(=O)c3ccccc3)cc2)cc1	7.0	-35.4	11.8	i	-2.9	-2.9	i	0.0
Cc1cc(Cl)ccc1OCC(=O)Nc1cccc(S(=O)(=O)NC2=NCCCCC2)c1	-1.3	-12.2	-4.0	+	3.2	8.0	i	0.8
COc1ccc(NC(=O)c2ccc(C)cc2)c(OC)c1	3.1	26.7	2.2	i	4.5	3.0	x	x
Cn1c(SCC(=O)Nc2ccc3c(c2)OCCO3)nnc1C(F)(F)F	-0.6	-5.0	-0.8	i	x	0.9	x	x
O=S(=O)(c1ccc(Cl)cc1)N1CCN(Cc2c[nH]c3ccccc23)CC1	0.4	0.0	-4.2	i	-6.3	1.6	i	0.5
Cc1cc(C)cc(NC(=S)NCC2CCCO2)c1 (stereo not given)	-0.7	-1.5	-0.6	i	-4.8	1.5	i	0.2
O=C(COC(=O)C1CCN(C(=O)c2ccc(Cl)cc2)CC1)Nc1ccccc1F	0.2	-6.9	0.0	i	x	-3.5	x	x
CCc1c(-c2ccccc2F)ncn1Cc1cccc(-c2ccccc2)c1	x	x	x	i	x	x	i	1.6
N#Cc1c(C(F)(F)F)cc(-c2ccccc2)nc1SCC(=O)Nc1sc2c(c1C#N)CCC2	5.4	1.6	3.1	i	8.9	3.8	i	0.0
Nc1nc2ccccc2n1CCOc1ccc(Br)cc1	0.7	-19.4	-2.2	i	2.2	-1.4	x	x
N#C/C(=C\c1cc(Cl)cc(Cl)c1O)C(=O)NC1CCCCC1	9.0	-37.3	4.2	i	4.9	4.1	i	0.3
Cc1ccc(C(=O)NC2CC3CCC(C2)N3Cc2ccco2)cc1 (stereo not given)	0.3	16.6	7.4	i	-6.3	-0.7	x	x
COc1cccc2c1OC[C@@H](CO)[C@H]2N(C)C(=O)Nc1ccc(Cl)cc1Cl	2.6	38.0	4.1	i	5.6	-0.4	i	0.0
CS(=O)(=O)N(CC(=O)O)Cc1cccc(CN(CC(=O)O)S(C)(=O)=O)c1	0.9	-1.4	3.9	i	-2.5	0.8	x	x
Clc1ccc(C(c2nnnn2C2CCCC2)N2CCSCC2)cc1 (stereo not given)	-0.7	8.9	-1.0	i	-0.8	-0.8	x	x
CON1C(=O)C(=O)N(OC)C(C)(C)C1C (stereo not given)	-2.3	2.6	-3.9	i	-4.0	3.7	i	0.4
Cn1c(=O)c(=O)n(C)c2cc(N3CCCCC3)c(NS(=O)(=O)c3ccc([N+](=O)[O-])cc3)cc21	-1.3	-5.9	1.0	i	-2.7	2.3	x	x
CCOC(=O)c1c(C)c(C(=O)NCc2cccs2)c(C)n1C	-1.5	30.2	1.1	i	-0.7	2.1	i	0.0
Cc1ccc(NC(=O)COC(=O)c2cccc3c(=O)c(C)c(-c4ccccc4)oc23)cc1	1.4	-15.1	4.2	i	-5.3	5.8	x	x
O=C(O)CCCCCNC(=O)OCC1c2ccccc2-c2ccccc21	0.6	21.0	-1.9	i	-1.5	2.2	x	x
N#CCCN1CCN(S(=O)(=O)c2ccc(C#N)cc2)CC1	-2.5	13.4	3.9	i	-3.9	-0.2	i	0.0
Cc1ccc(C)c(OCc2nnc(N)s2)c1	-0.6	-5.7	-0.6	i	2.0	0.4	i	0.3
Nc1ncn(C23CC4CC(CC(C4)C2)C3)n1	-0.1	16.4	-1.4	i	-1.5	2.0	x	x
Cc1ccc(/C=C/c2onc(C)c2S(=O)(=O)N2CCC(C(=O)N3CCCCC3)CC2)cc1	0.7	12.5	7.3	i	-5.1	-1.3	i	0.0
SMILES	CRFR2-BP ag	CRFBP-R2 block	IDE cell activ	Myeloid diff 2	TPT1 inh	IDE cell inh	Myeloid diff	GFP autofluor
COc1ccc(/C=C/C(=O)NC2CCCCCCC2)cc1S(=O)(=O)N1CCOCC1	-2.7	-24.7	1.5	i	-0.5	2.6	i	0.2
CSc1ccccc1NC(=O)c1cc(-c2ccc3c(c2)OCO3)on1	2.2	-1.8	6.6	i	1.3	0.5	x	x
O=S(=O)(c1ccccc1)c1nc(-c2ccco2)oc1NCc1cccnc1	0.7	-3.2	-2.2	+	1.9	3.4	i	0.3
CCOc1cc(/C=C(/NC(C)=O)C(=O)O)cc(Cl)c1OCc1cccc(Br)c1	0.2	-1.3	0.1	i	4.3	5.9	x	x
Cc1nc2nc(-c3ccco3)[nH]n2c(=O)c1C	0.9	11.9	0.0	i	3.2	2.9	i	0.4
CCCCOc1ccc(C(O)(CCC)CCN2CCOCC2)cc1 (stereo not given)	-1.7	-17.9	6.2	i	1.3	1.9	i	0.0
CCS(=O)(=O)c1ccc2c(c1)N(S(C)(=O)=O)CC(C(=O)NCc1ccccc1OC)O2 (stereo not given)	-0.6	-4.5	-2.5	i	-3.2	-3.2	x	x
O=C(CCSc1nnc2scc(-c3ccccc3)n12)NCc1ccc2c(c1)OCO2	-0.3	11.6	4.2	i	-2.5	-0.6	i	0.0
CCN(C(=O)COC(=O)/C=C/c1cnc2ccccc2n1)c1ccccc1	1.9	3.4	1.5	i	2.6	-8.8	x	x
Cc1ccc(NC(=S)Nc2cccc3cnccc23)cc1C	0.7	13.9	-6.0	i	2.2	2.9	i	2.5
CCN(CC)CCOc1cc2c(nn1)Oc1ccccc1N2C	-0.5	-4.2	6.4	i	-2.1	0.6	i	0.2
Cc1ccc(C)c(OCCC(=O)OCC(=O)Nc2ccc(Cl)cn2)c1	0.8	2.4	3.9	i	2.4	6.5	x	x
CCCN1CCc2c(sc(NC(=O)CCS(=O)(=O)c3ccccc3)c2C(=O)OC)C1	18.2	4.2	5.7	i	18.7	9.6	x	x
C=C1[C@H]2O[C@H]2[C@@H](OC(C)=O)[C@@]2(C)[C@@H](OC(C)=O)C[C@@H](OC(C)=O)[C@@](C)(O)[C@@H]2[C@@H](OC(C)=O)[C@@]2(O)[C@@H](C)C(=O)O[C@H]2[C@H]1Cl	1.0	4.3	2.4	i	x	x	x	x
CCN(Cc1ccccc1)C(=O)C1CCN(C/C(C)=C/c2ccccc2)CC1	1.9	2.0	1.6	i	0.2	-2.0	i	0.3
